Results: the supplement of paper PMC6555819

Each sequence was assayed on VDR:RXRa (NR concentration 270 nM, RXRa partner concentration 90 nM) (assay: PBM binding z-score (relative to random genomic background probes); higher = stronger binding; sequences stand for … in GC…GCGATTGACAGCGTAGAATGAAGG).
Description: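 Protein-binding microarray (Agilent 4x180K custom design, double-stranded 60-nt probes: 5' GC cap, 34-nt variable region, 24-nt constant primer region; full probe sequence given). Purified or IVT nuclear receptor:RXRα heterodimers (3:1 NR:RXRα, mostly 270:90 nM) or homodimers were incubated for 1 h in PBS with 2% milk and no ligand, then detected with Alexa488 antibodies. Fluorescence from o1-orientation probes (~5 replicates averaged) was converted to z-scores against 500 random hg19 background probes. Variable regions are seed direct-repeat (DR0–DR5) sites, all their single-nucleotide variants and half-site ablations.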

Sequence | PBM binding z-score
CCGACTGGGGCATAGGGTTACCATAAGCCAGCCC | 0.304
CAAACTAGGACACCGGAAGGTCAAAGTCCGCATG | 3.3
CCTACTGGGCCACGAAAGGTCATGGATTCAGTGA | 4.1
CCTACTGGGCCATTCAGAGGTCATTGCTCATATG | 3.84
TCATGTAGATCAGCAGGTTAAGAAAGCTGGCCAA | 0.442
TCGAGTAGGTTGGTCGGGGCATTCAGCCAACATA | 0.314
ACTATTAGTTGAGACGAGGGAAACCGATAGGTTG | -0.364
TCTGCTAGGTCAACGATGGTCGGCTAATCTGCTA | 1.42
ATGTGTAGGTTATCGGGTCATTCAGTTTGCGCAT | 5.25
CCTACTGGGCCAAAAAGGTCATTGACGCCGATAA | 4.36
CCGACTGGGGCAGAAAGGTTACTATACCATCCGG | 0.555
CCGAGTAGCTTATGGGGCATTCAGGCAACGGTGA | -0.651
CCCAGCAGGCCAATCTGGGTCACTCAAGGCTTGA | 0.284
CGAACGAGGGCATGAGATGATAGCAAATGCCGAT | 0.478
CAAACTAGATCAAGAGGTCAAAGTCCGCTTCCCG | 4.68
TCTATTAGTTGAAGGGCAACCGCCGAGTCCGTTT | 0.974
CCGACTGGGCCAAGGTCATTGATCAGTCAAAGCA | 3
ACTATTAGTTGACTTAGGTCAACCGATACGACGC | 2.42
CCTACTTGGCCATCAGGTCATTGATATCAACGTT | 2.12
TAGCCTGGGTCATTGGGCCAGTATAGTACGCATC | 1.97

Sequence | PBM binding z-score
ATTTCTAGGTAAGACTCAGTTCAGTGAAGAACGC | 1.6
TCGCCTAGGTCATTCAGGGGCCAGTATAGAAAGC | 3.06
TCTATTAGTTGAGGGGCAACCGACGAGTCCGTTT | 0.965
CCCAGTAGGTTATGGGGCATTCAGGCAACGGTGA | 0.00537
CGCACTAGGTCAAGGACAGTGAATCTCCGCACGC | 1.28
GATACAGGGTCAGCTGGAGGCCAGAGTATGGAAA | 3.29
ATCTCTAAGTAACCAAGTTCAGTGAATGCCGAAC | 2
TCTTGTAGATCATTAGAGGTTAAGAAAGTGCGCT | 2.09
AGGACGAGGGCACGCTGAGTTGATAGCAGAGTAG | 2.09
ATCTTTAGGTAAAGATAGTTCAGTGAATGCAAAT | 0.897
TGTCAAAGTTGAAAGGTAACGTAAGTATCCACAC | 0.996
CCTTACGGGTCACGCCAGGTTATAGCATCGGAGT | 5.36
TGTCAAAGTTCAAATGTAACGTAAGTATCCACAC | 4.57
TAGCCTAGGACATTCAGGGGCCAGTATAGAAAGC | -0.174
GGAACGTGGGCAAGTTGATAGCAGAGTTTGATGG | -0.629
CCTAATGGGCCAAGGTCATTGATCAGTCAAAGCA | 3.37
CGAACTAGGTCATTGACAGGACAGTGAGTAGTAA | 2.18
AGAACGAGGGCACGCTGGGTTGATAGCAGAGTAG | 2.53
CCAGACAGGTGTGAAGGTAACTCAGCCTCGATTA | -0.322
ATCTCTAGGTAGCAAGTTCAGTGAAAGAGAGGAC | 1.35
